Source: PubChem BioAssay (Tox21)
Values without a mark were called inactive. Results filed as inconclusive are left out. A call without a number means that no potency is given here. Calls of active or inactive are those of the source. Unless noted, calls follow the shape of the dose curve; as a rule, active = well fitted curve in the direction sought with a large enough effect in the repeat runs; inconclusive = weak or mixed curves; inactive = no such curve, though single readings can be large; an effect the other way counts as inactive or inconclusive.

Key:
[1] = qHTS assay for small molecule agonists of the p53 signaling pathway (AID 651631; calls by dose curve; also: nearly all actives have a fitted effect of over 15% in size)
Procedure, shortened: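 HCT-116 p53RE-bla reporter line, 16 h compound treatment at 37 °C, then fluorescence after 2 h with B/G FRET substrate.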

[2] = qHTS assay for small molecules that induce genotoxicity in human embryonic kidney cells expressing luciferase-tagged ATAD5 (AID 651632); also: nearly all actives have a fitted effect of over 15% in size
Procedure, shortened: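 HEK293T cells carrying a luciferase reporter tagged to ATAD5 were exposed to compound or DMSO vehicle for 16 hr at 37C, 5% CO2. Amplite was added, and after 30 min at room temperature luciferase activity was read as a marker of ATAD5 induction.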

[3] = qHTS assay for small molecule agonists of the p53 signaling pathway - cell viability (AID 651633; calls by dose curve;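 also: p53RE-bla HCT reporter cells with a stable beta-lactamase p53 reporter; series mostly up to about 83 µM; nearly all actives have a fitted effect of over 30% in size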)
Procedure, shortened: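 p53RE-bla cells were treated with compound for 16 hours at 37 C. Cytotoxicity was then measured as CellTiter-Glo luminescence after 30 min at room temperature.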

[4] = qHTS assay for small molecules that induce genotoxicity in human embryonic kidney cells expressing luciferase-tagged ATAD5 - cell viability (AID 651634; calls by dose curve; also: nearly all actives have a fitted effect of over 25% in size)
Procedure, shortened: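 HEK293T cells expressing luciferase-tagged ATAD5 were exposed to compound or DMSO for 15.5 hr at 37C, 5% CO2. Viability was then read as live-cell protease activity by CellTiter-Fluor fluorescence after 30 min at 37C.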

[5] = qHTS assay for small molecule disruptors of the mitochondrial membrane potential - cell viability (AID 720634; calls by dose curve;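 also: human HepG2 liver cancer cells; series mostly up to about 83 µM; nearly all actives have a fitted effect of over 20% in size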)
Procedure, shortened: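 HepG2 cells seeded overnight at 37 C, then exposed to compound or DMSO for 1 hr at 37 C, 5% CO2. m-MPI dye added, then CellTiter-Glo for 30 min at room temperature; viability read as ATP luminescence.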

[6] = qHTS assay for small molecule disruptors of the mitochondrial membrane potential (AID 720635); also: potency is read from the fitted curve at half-maximal effect
Procedure, shortened: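 HepG2 cells exposed to compound 1 hr at 37C, then Mito-MPS dye 30 min. Ratio read of aggregate (540/590 nm) versus monomer (490/535 nm) fluorescence.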

[7] = qHTS assay to test for compound auto fluorescence at 590 nm (red) in HepG2 cells (AID 720674)
Procedure, shortened: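 Fluorescence at 590 nm emission following 540 nm excitation was recorded from HepG2 wells one hour after compound transfer, with DMSO-only wells as vehicle and Rose Bengal sodium equivalency as the scale.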

[8] = qHTS assay to test for compound auto fluorescence at 535 nm (green) in HepG2 cells (AID 720675)
[9] = qHTS assay to test for compound auto fluorescence at 590 nm (red) in HEK293 cells (AID 720679)
Procedure, shortened: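 Autofluorescence equivalency to Rose Bengal sodium, 540/590nm, in HEK293 cells exposed overnight to 23 nL compound per well.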

[10] = qHTS assay to test for compound auto fluorescence at 535 nm (green) in HEK293 cells (AID 720680)
[11] = qHTS assay to test for compound auto fluorescence at 460 nm (blue) in HEK293 cell free culture (AID 720681)
Procedure, shortened: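 Compounds were added to cell-free DMEM with 10% FBS and fluorescence read directly. The blue channel used 405 nm excitation and 460 nm emission, with triamterene as the reference fluorophore.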

[12] = qHTS assay to test for compound auto fluorescence at 535 nm (green) in HEK293 cell free culture (AID 720682)
Procedure, shortened: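 Steps: dispense DMEM/10% FBS into empty wells; pin in compound or DMSO; measure fluorescence at 485/535 nm. Values are fluorescein equivalents.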

[13] = qHTS assay to test for compound auto fluorescence at 590 nm (red) in HEK293 cell free culture (AID 720683)
Procedure, shortened: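 Cell-free wells of DMEM with 10% FBS received compound, and intrinsic fluorescence was read at excitation/emission 540/590 nm. Values expressed as equivalence to Rose Bengal sodium.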

[14] = qHTS assay to test for compound auto fluorescence at 590 nm (red) in HepG2 cell free culture (AID 720684)
Procedure, shortened: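 Compounds are added to culture medium (MEM, 10% FBS) lacking cells, then fluorescence is read at excitation 540 nm, emission 590 nm, with Rose Bengal sodium as the equivalency standard.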

[15] = qHTS assay to test for compound auto fluorescence at 460 nm (blue) in HepG2 cell free culture (AID 720685)
Procedure, shortened: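 Compound (23 nL) or DMSO pinned into cell-free MEM with 10% FBS; blue fluorescence read at 405/460 nm excitation/emission, expressed as auto-fluorescence equivalency to triamterene.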

[16] = qHTS assay to test for compound auto fluorescence at 535 nm (green) in HepG2 cell free culture (AID 720686)
[17] = qHTS assay to test for compound auto fluorescence at 460 nm (blue) in HepG2 cells (AID 720687)
Procedure, shortened: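 HepG2 cells in MEM with 10% FBS, attached overnight at 37 C, were exposed to compound or DMSO for 1 hr at 37 C, 5% CO2. Blue fluorescence was read at 405/460 nm, with triamterene as reference fluorophore.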

[18] = molecular target: Glucocorticoid receptor (Homo sapiens) (UniProt P04150); test: qHTS assay to identify small molecule agonists of the glucocorticoid receptor (GR) signaling pathway (AID 720691; active = well fitted activation curve with a large enough effect in the signal ratio in the repeat runs, not every such curve was filed as active; the % refers to the signal ratio)
Procedure, shortened: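 GR-bla HeLa cells (beta-lactamase reporter under glucocorticoid response element) were plated 4 h at 37 C/5% CO2, given compounds in DMSO, and incubated 18 h at 37 C. LiveBLAzer B/G FRET substrate was added for 2 h at room temperature, then fluorescence intensity read.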

[19] = molecular target: Glucocorticoid receptor (Homo sapiens) (UniProt P04150); test: qHTS assay to identify small molecule antagonists of the glucocorticoid receptor (GR) signaling pathway (AID 720692; active = well fitted inhibition curve with a large enough effect in the signal ratio in the repeat runs, not every such curve was filed as active; the % refers to the signal ratio)
Procedure, shortened: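 GR-bla HeLa cells (beta-lactamase reporter under glucocorticoid response element) were pre-plated 4 h at 37 C, treated with compounds plus 5 nM dexamethasone (final) for 18 h, then read by LiveBLAzer B/G FRET fluorescence after 2 h.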

[20] = qHTS assay to test for compound auto fluorescence at 460 nm (blue) in HEK293 cells (AID 720678)
Procedure, shortened: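 Auto fluorescence in the blue band was quantified as triamterene equivalency. HEK293 cells were seeded at 2,000/well, dosed after a 4-5 hr attachment, and kept overnight at 37C before the 405/460 nm reading.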

Chain of Glucocorticoid receptor (Homo sapiens) (P04150 whole entry, looked up): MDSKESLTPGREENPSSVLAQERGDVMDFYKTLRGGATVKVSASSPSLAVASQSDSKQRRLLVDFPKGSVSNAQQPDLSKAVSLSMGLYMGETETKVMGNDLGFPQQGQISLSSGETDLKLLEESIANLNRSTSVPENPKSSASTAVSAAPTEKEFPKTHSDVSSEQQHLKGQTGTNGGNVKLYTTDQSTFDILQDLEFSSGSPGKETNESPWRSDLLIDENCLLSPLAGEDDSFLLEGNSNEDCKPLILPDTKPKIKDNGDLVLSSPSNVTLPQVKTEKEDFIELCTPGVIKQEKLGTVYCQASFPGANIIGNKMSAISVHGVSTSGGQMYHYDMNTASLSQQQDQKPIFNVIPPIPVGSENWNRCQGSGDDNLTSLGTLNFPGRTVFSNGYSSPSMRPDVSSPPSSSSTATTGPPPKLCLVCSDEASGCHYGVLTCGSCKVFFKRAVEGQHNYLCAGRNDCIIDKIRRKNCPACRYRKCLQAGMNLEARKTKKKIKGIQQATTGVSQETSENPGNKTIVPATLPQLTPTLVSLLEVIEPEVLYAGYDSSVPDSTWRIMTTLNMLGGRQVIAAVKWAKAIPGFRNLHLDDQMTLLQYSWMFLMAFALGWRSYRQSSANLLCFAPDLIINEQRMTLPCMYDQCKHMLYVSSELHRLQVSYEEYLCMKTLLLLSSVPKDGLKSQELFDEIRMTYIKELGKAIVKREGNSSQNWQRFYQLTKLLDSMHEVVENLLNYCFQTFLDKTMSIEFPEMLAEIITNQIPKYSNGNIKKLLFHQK

SMILES: Cc1cc(C)cc(OCC2CNC(=O)O2)c1 (stereo not drawn)
- Potency [1]: inactive
- Potency [2]: inactive
- Potency [3]: inactive
- Potency [4]: inactive
- Potency [5]: inactive
- Potency [6]: inactive
- outcome [7]: inactive
- outcome [8]: inactive
- outcome [9]: inactive
- outcome [10]: inactive
- Potency [11]: inactive
- outcome [12]: inactive
- outcome [13]: inactive
- outcome [14]: inactive
- Potency [15]: inactive
- outcome [16]: inactive
- Potency [17]: inactive
- Potency [18]: inactive
- Potency [19]: inactive

SMILES: O=C(O)c1ccc[n+]([O-])c1
- Potency [1]: inactive
- Potency [2]: inactive
- Potency [3]: inactive
- Potency [4]: inactive
- Potency [5]: inactive
- Potency [6]: inactive
- outcome [7]: inactive
- outcome [8]: inactive
- Potency [20]: inactive
- outcome [9]: inactive
- outcome [10]: inactive
- outcome [12]: inactive
- outcome [13]: inactive
- outcome [14]: inactive
- Potency [15]: inactive
- outcome [16]: inactive
- Potency [17]: inactive
- Potency [18]: inactive
- Potency [19]: inactive

SMILES: CCCc1ccc(N)cc1
- Potency [1]: inactive
- Potency [2]: inactive
- Potency [3]: inactive
- Potency [4]: inactive
- Potency [5]: inactive
- outcome [7]: inactive
- outcome [8]: inactive
- Potency [20]: inactive
- outcome [9]: inactive
- outcome [10]: inactive
- Potency [11]: inactive
- outcome [12]: inactive
- outcome [13]: inactive
- outcome [14]: inactive
- Potency [15]: inactive
- outcome [16]: inactive
- Potency [17]: inactive

SMILES: NC(=O)c1ncn([C@@H]2O[C@H](CO)[C@@H](O)[C@H]2O)c1O
- Potency [1]: inactive
- Potency [2]: inactive
- Potency [3]: inactive
- Potency [4]: inactive
- Potency [5]: inactive
- Potency [6]: inactive
- outcome [7]: inactive
- outcome [8]: inactive
- Potency [20]: inactive
- outcome [9]: inactive
- Potency [11]: inactive
- outcome [12]: inactive
- outcome [13]: inactive
- Potency [15]: inactive
- outcome [16]: inactive
- Potency [17]: inactive
- Potency [18]: inactive
- Potency [19]: inactive

SMILES: CCCCCCCCCCCCI
- Potency [1]: inactive
- Potency [2]: inactive
- Potency [3]: inactive
- Potency [4]: inactive
- Potency [5]: inactive
- Potency [6]: inactive
- outcome [7]: inactive
- outcome [8]: inactive
- Potency [20]: inactive
- outcome [9]: inactive
- Potency [11]: inactive
- outcome [12]: inactive
- outcome [13]: inactive
- outcome [14]: inactive
- Potency [15]: inactive
- outcome [16]: inactive
- Potency [18]: inactive
- Potency [19]: inactive

SMILES: O=C1C(CCS(=O)c2ccccc2)C(=O)N(c2ccccc2)N1c1ccccc1 (stereo not drawn)
- Potency [1]: inactive
- Potency [2]: inactive
- Potency [3]: inactive
- Potency [4]: inactive
- Potency [5]: inactive
- Potency [6]: inactive
- fluorescence, relative to Rose Bengal [7]: -0.0311% [at 18.6 µM]
- fluorescence, % of fluorescein control [8]: -0.114% [at 18.6 µM]
- fluorescence, % of triamterene [20]: -0.0077% [at 18.6 µM]
- fluorescence, % of fluorescent control [9]: 0.179% [at 18.6 µM]
- fluorescence, % of fluorescein [10]: -0.11% [at 18.6 µM]
- activity change [12]: 0.112% [at 18.6 µM]
- fluorescence, % of fluorescent control [13]: 0.107% [at 18.6 µM]
- fluorescence, % of Rose Bengal [14]: -0.0469% [at 18.6 µM]
- fluorescence, % of fluorescent control [15]: -0.0192% [at 18.6 µM]
- fluorescence, % of fluorescein control [16]: -0.0165% [at 18.6 µM]
- fluorescence, % of fluorescent control [17]: -0.182% [at 18.6 µM]
- Potency [18]: inactive
- Potency [19]: inactive

SMILES: O=[N+]([O-])c1ccc(Oc2ccc([N+](=O)[O-])cc2)cc1
- Potency [1]: inactive
- Potency [2]: inactive
- Potency [3]: inactive
- Potency [4]: inactive
- Potency [5]: inactive
- Potency [6]: 5.57 µM (active)
- outcome [7]: inactive
- outcome [8]: inactive
- outcome [9]: inactive
- Potency [11]: inactive
- outcome [12]: inactive
- outcome [13]: inactive
- outcome [14]: inactive
- Potency [15]: inactive
- outcome [16]: inactive

SMILES: CCOC(=O)[C@H](CCc1ccccc1)N[C@@H](C)C(=O)N1CCC[C@H]1C(=O)O
- Potency [1]: inactive
- Potency [2]: inactive
- Potency [3]: inactive
- Potency [4]: inactive
- Potency [5]: inactive
- Potency [6]: inactive
- outcome [7]: inactive
- outcome [8]: inactive
- outcome [9]: inactive
- Potency [11]: inactive
- outcome [12]: inactive
- outcome [13]: inactive
- outcome [14]: inactive
- Potency [15]: inactive
- outcome [16]: inactive
- Potency [17]: inactive
- Potency [18]: inactive
- Potency [19]: inactive
